# Laboratory results: PubChem BioAssay (NCI)
# About 79,000 compounds went through this panel and 15% of them were active in at least one assay; those are over-represented in the sample as a whole. Unmarked numbers belong to inactive results. Calls of active or inactive are those of the source. No stated cut-off is given here; in the data, active means growth inhibition above about 70%; inactive means the rest.
# How the values were obtained:
# [1] = NCI Yeast Anticancer Drug Screen. Data for the rad52 strain (AID 147);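 further: 0% = growth of vehicle-treated control cultures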; details: S. cerevisiae rad52 mutant growth inhibition, active compounds read high
# Procedure, shortened: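 Vehicle-treated cultures served as the reference for growth inhibition of compound-exposed yeast bearing a DNA repair mutation.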
# [2] = NCI Yeast Anticancer Drug Screen. Data for the wt1 strain (AID 149);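 further: 0% = growth of vehicle-treated wt1 cultures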; details: S. cerevisiae wt1 strain (SPY 50644) growth inhibition, active compounds read high
# Procedure, shortened: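 wt1 strain grown with compound or vehicle; inhibition taken from the growth difference.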
# [3] = NCI Yeast Anticancer Drug Screen. Data for the rad50EPP+ strain (AID 151);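 further: 0% = growth of vehicle-treated control cultures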; details: S. cerevisiae rad50 mutant strain, active compounds read high
# Procedure, shortened: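 In this screen, rad50EPP+ yeast were exposed to compounds. Growth inhibition was scored against vehicle-treated controls.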
# [4] = NCI Yeast Anticancer Drug Screen. Data for the mgt1 strain (AID 153); details: S. cerevisiae mgt1 mutant growth inhibition, active compounds read high
# Procedure, shortened: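 mgt1 strain exposed; growth vs vehicle control recorded as inhibition.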
# [5] = NCI Yeast Anticancer Drug Screen. Data for the rad50 strain (AID 155);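 further: 0% = growth of vehicle-only cultures of the same strain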; details: S. cerevisiae rad50 strain growth inhibition, active compounds read high
# Procedure, shortened: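 DNA repair mutant yeast, compound exposure, growth read-out; inhibition is taken relative to vehicle.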
# [6] = NCI Yeast Anticancer Drug Screen. Data for the mec2-1 strain (AID 157); details: S. cerevisiae mec2-1 strain, active compounds read high
# Procedure, shortened: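 Vehicle-treated cultures served as reference for growth inhibition of compound-exposed mec2-1 yeast.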
# [7] = NCI Yeast Anticancer Drug Screen. Data for the rad14 strain (AID 159);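 further: 0% = growth of vehicle-treated control cultures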; details: S. cerevisiae rad14 strain growth inhibition, active compounds read high
# Procedure, shortened: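 DNA repair-defective yeast, compound-exposed; % growth inhibition derived by comparison with vehicle-treated controls.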
# [8] = NCI Yeast Anticancer Drug Screen. Data for the sgs1 mgt1 strain (AID 161);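 further: 0% = growth of cultures given vehicle only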; details: S. cerevisiae sgs1 mgt1 strain, active compounds read high
# Procedure, shortened: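 Read-out: growth inhibition vs vehicle controls. Cells: mutant yeast strain deficient in DNA damage repair.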
# [9] = NCI Yeast Anticancer Drug Screen. Data for the CLN2oe strain (AID 163);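 further: 0% = growth of vehicle-only control cultures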; details: S. cerevisiae CLN2oe strain, active compounds read high
# Procedure, shortened: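 Inhibition relative to vehicle-treated yeast is reported. Cells: strain with genetic alteration in cell-cycle control, grown with compound.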
# [10] = NCI Yeast Anticancer Drug Screen. Data for the cln2 rad14 strain (AID 165);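 further: 0% = growth equal to vehicle treated cultures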; details: S. cerevisiae cln2 rad14 strain, active compounds read high
# Procedure, shortened: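 Each compound was tested on cln2 rad14 yeast. Inhibition of growth was calculated against vehicle-exposed controls.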
# [11] = NCI Yeast Anticancer Drug Screen. Data for the bub3 strain (AID 167); details: S. cerevisiae bub3 mutant strain, active compounds read high
# Procedure, shortened: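 In this screen, a yeast mutant lacking normal mitotic checkpoint function is challenged with compound. Relative growth versus vehicle gives the inhibition value.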
# [12] = NCI Yeast Anticancer Drug Screen. Data for the wt2 strain (AID 169);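 further: 0% = growth of vehicle-treated yeast cultures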; details: S. cerevisiae wt2 strain growth inhibition, active compounds read high
# Procedure, shortened: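 Inhibition of yeast growth was determined after compound treatment, normalised to controls receiving only vehicle.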
# [13] = NCI Yeast Anticancer Drug Screen. Data for the mlh1 strain (AID 171);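 further: 0% = growth of vehicle-treated control cultures of the same strain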; details: S. cerevisiae mlh1 strain growth inhibition, active compounds read high
# Procedure, shortened: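 Vehicle-normalised growth inhibition of a repair- or checkpoint-altered yeast strain following compound treatment.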
# [14] = NCI Yeast Anticancer Drug Screen. Data for the sgs1 strain (AID 173);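 further: 0% = growth of vehicle-only control cultures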; details: S. cerevisiae sgs1 mutant, active compounds read high
# Procedure, shortened: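 Screen format: yeast with repair or checkpoint alterations, compound exposure, growth read relative to vehicle.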
# [15] = NCI Yeast Anticancer Drug Screen. Data for the mlh1 rad18 strain (AID 175); details: S. cerevisiae mlh1 rad18 strain growth inhibition, active compounds read high
# Procedure, shortened: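 Vehicle-treated cultures served as the reference for growth inhibition in a yeast strain carrying DNA damage repair alterations exposed to each compound.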
# [16] = NCI Yeast Anticancer Drug Screen. Data for the rad18 strain (AID 177); details: S. cerevisiae rad18 mutant growth inhibition, active compounds read high
# Procedure, shortened: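 Test articles were incubated with altered yeast defective in DNA damage repair. Results are given as inhibition of growth versus vehicle.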
# [17] = at 5.0 µM (retest, dose inferred, filed as 0.5)
# [18] = at 50.0 µM (retest, dose inferred, filed as 5.0)
compound,measurement,setting,value
Nc1ccc2c(=S)c3ccccc3[nH]c2c1,growth inhibition,[1]; at 1.2 µM,8%
same,growth inhibition,[1]; at 3.7 µM,12%
same,growth inhibition,[1]; at 11.0 µM,12%
same,growth inhibition,[1]; at 33.0 µM,32%
same,growth inhibition,[1]; at 100.0 µM,71% (active)
same,growth inhibition,[2]; at 1.2 µM,9%
same,growth inhibition,[2]; at 3.7 µM,30%
same,growth inhibition,[2]; at 11.0 µM,22%
same,growth inhibition,[2]; at 33.0 µM,44%
same,growth inhibition,[2]; at 100.0 µM,48%
same,growth inhibition,[3]; at 1.2 µM,0%
same,growth inhibition,[3]; at 3.7 µM,6%
same,growth inhibition,[3]; at 11.0 µM,12%
same,growth inhibition,[3]; at 33.0 µM,23%
same,growth inhibition,[3]; at 100.0 µM,74% (active)
same,growth inhibition,[4]; at 1.2 µM,-3%
same,growth inhibition,[4]; at 3.7 µM,1%
same,growth inhibition,[4]; at 11.0 µM,0%
same,growth inhibition,[4]; at 33.0 µM,16%
same,growth inhibition,[4]; at 100.0 µM,51%
same,growth inhibition,[5]; at 1.2 µM,18%
same,growth inhibition,[5]; at 3.7 µM,1%
same,growth inhibition,[5]; [17],15%
same,growth inhibition,[5]; at 11.0 µM,8%
same,growth inhibition,[5]; at 33.0 µM,22%
same,growth inhibition,[5]; [18],50%
same,growth inhibition,[5]; at 50.0 µM,29.4%
same,growth inhibition,[5]; at 100.0 µM,48%
same,growth inhibition,[6]; at 1.2 µM,9%
same,growth inhibition,[6]; at 3.7 µM,-3%
same,growth inhibition,[6]; [17],14%
same,growth inhibition,[6]; at 11.0 µM,-3%
same,growth inhibition,[6]; at 33.0 µM,26%
same,growth inhibition,[6]; [18],40%
same,growth inhibition,[6]; at 50.0 µM,28.9%
same,growth inhibition,[6]; at 100.0 µM,35%
same,growth inhibition,[7]; at 1.2 µM,4%
same,growth inhibition,[7]; at 3.7 µM,7%
same,growth inhibition,[7]; at 11.0 µM,2%
same,growth inhibition,[7]; at 33.0 µM,12%
same,growth inhibition,[7]; at 100.0 µM,42%
same,growth inhibition,[8]; [17],29%
same,growth inhibition,[8]; [18],83% (active)
same,growth inhibition,[8]; at 50.0 µM,80.5% (active)
same,growth inhibition,[9]; at 1.2 µM,16%
same,growth inhibition,[9]; at 3.7 µM,4%
same,growth inhibition,[9]; at 11.0 µM,13%
same,growth inhibition,[9]; at 33.0 µM,19%
same,growth inhibition,[9]; at 100.0 µM,51%
same,growth inhibition,[10]; [17],26%
same,growth inhibition,[10]; [18],62%
same,growth inhibition,[10]; at 50.0 µM,28.3%
same,growth inhibition,[11]; at 1.2 µM,-19%
same,growth inhibition,[11]; at 3.7 µM,-16%
same,growth inhibition,[11]; [17],9%
same,growth inhibition,[11]; at 11.0 µM,-16%
same,growth inhibition,[11]; at 33.0 µM,-9%
same,growth inhibition,[11]; [18],82% (active)
same,growth inhibition,[11]; at 50.0 µM,47.5%
same,growth inhibition,[11]; at 100.0 µM,35%
same,growth inhibition,[12]; at 1.2 µM,-7%
same,growth inhibition,[12]; at 3.7 µM,-1%
same,growth inhibition,[12]; at 11.0 µM,1%
same,growth inhibition,[12]; at 33.0 µM,49%
same,growth inhibition,[12]; at 100.0 µM,83% (active)
same,growth inhibition,[13]; at 1.2 µM,-2%
same,growth inhibition,[13]; at 3.7 µM,9%
same,growth inhibition,[13]; at 11.0 µM,-2%
same,growth inhibition,[13]; at 33.0 µM,27%
same,growth inhibition,[13]; at 100.0 µM,61%
same,growth inhibition,[14]; at 1.2 µM,17%
same,growth inhibition,[14]; at 3.7 µM,18%
same,growth inhibition,[14]; at 11.0 µM,20%
same,growth inhibition,[14]; at 33.0 µM,24%
same,growth inhibition,[14]; at 100.0 µM,59%
same,growth inhibition,[15]; [17],6%
same,growth inhibition,[15]; [18],64%
same,growth inhibition,[16]; at 1.2 µM,2%
same,growth inhibition,[16]; at 3.7 µM,-2%
same,growth inhibition,[16]; at 11.0 µM,-8%
same,growth inhibition,[16]; at 33.0 µM,4%
same,growth inhibition,[16]; at 100.0 µM,67%
